Shown are actives, neighbours in structure and some others; about 7.4% of the full set was active somewhere.
Rab9 prom act – Rab9 promoter activation | Huh7 Rab9 promoter-luciferase reporter, luminescence, 24 h | Potency, µM (series often up to 9.22 µM), for inactives: at the top dose activation, negative = inhibition, most hits filed as activators | hit rate 2.8% among 320,000; note: % of control where 0% means no effect; nearly all actives have a fitted effect of over 60% in size
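Huh7 reporter line, Rab9 promoter upstream of luciferase. Compound exposure 24 h at 37 °C in reduced-serum medium with 10% FBS. Read-out: luminescence.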
SMN2 splice up – increases expression of the SMN2 splice variant | HEK293 SMN2-luciferase splicing reporter, luminescence, 30-36 h | Potency, µM (highest dose often 46.1 µM), for the others: top-dose activity change, positive = activation, actives largely listed as activators | hit rate 2.8% among 210,000; note: % of control where 0% means no effect; nearly all actives have a fitted effect of over 55% in size
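HEK293 cells carry an SMN2 […]–luciferase reporter in which exon 7 inclusion puts luciferase in frame. Cells were plated 10-12 h before compound addition, then incubated 30-36 h at 37C. ONE-Glo luminescence was read; sodium butyrate at 4.5 mM final served as control.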
FLuc modulator – firefly luciferase modulation, counter-screen for miR-21 project | Potency, µM (highest dose often 57.5 µM), inactives show top-dose activity change, negative = inhibition, usual class: inhibitors | hit rate 6.9% among 360,000 | purified FLuc, Km substrates, luminescence inhibition | P08659 | AID 588342;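 note: plate controls were vehicle for no effect and reference inhibitor for full effect; nearly all actives have a fitted effect of over 55% in size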
Target sequence (P08659 whole entry, looked up): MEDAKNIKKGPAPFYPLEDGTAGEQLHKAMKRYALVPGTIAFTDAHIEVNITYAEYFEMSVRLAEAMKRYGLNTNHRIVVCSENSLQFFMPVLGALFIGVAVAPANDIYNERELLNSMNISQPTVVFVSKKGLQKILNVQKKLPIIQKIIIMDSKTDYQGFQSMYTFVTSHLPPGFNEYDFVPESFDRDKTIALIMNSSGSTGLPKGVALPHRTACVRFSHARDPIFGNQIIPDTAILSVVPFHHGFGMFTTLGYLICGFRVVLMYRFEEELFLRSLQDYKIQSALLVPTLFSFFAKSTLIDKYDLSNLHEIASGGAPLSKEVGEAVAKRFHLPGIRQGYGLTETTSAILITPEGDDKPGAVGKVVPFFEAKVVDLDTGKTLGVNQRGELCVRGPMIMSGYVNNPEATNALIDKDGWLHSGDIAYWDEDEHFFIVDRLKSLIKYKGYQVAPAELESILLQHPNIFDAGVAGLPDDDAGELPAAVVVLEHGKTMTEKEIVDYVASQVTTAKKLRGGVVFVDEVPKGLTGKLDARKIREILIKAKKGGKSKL
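Purified P. pyralis luciferase, 10 nM final, with Km-level 10 uM D-luciferin and 10 uM ATP in 50 mM Tris acetate pH 7.5, 10 mM Mg acetate, 0.01% Tween-20, 0.05% BSA; 6-point qHTS titration about 60 µM downward; luminescence read.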
ELG1 genotox – induces genotoxicity in HEK293T cells with luciferase-tagged ELG1 | HEK293T ELG1-luciferase reporter, luminescence, 16 h | Potency, µM (doses to about 46 µM), without a hit: at the top dose activity change, positive = activation, most hits filed as activators | hit rate 1.3% among 330,000 | AID 504466; note: % of control where 0% means no effect; nearly all actives have a fitted effect of over 60% in size
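16 hr compound incubation (37 °C, 5% CO2) of HEK293T cells carrying luciferase-tagged ELG1; luciferase then measured by ONE-Glo luminescence after 30 min at RT.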
NPC1 prom act – NPC1 promoter activation. Huh7 NPC1 promoter luciferase reporter, 24 h. AID 485313. Potency, µM (doses to about 9.22 µM), for the others: top-dose activation, hits mostly activators. hit rate 2.4% among 320,000; note: % of control where 0% means no effect; nearly all actives have a fitted effect of over 60% in size
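Huh7 cells stably carrying NPC1 promoter–luciferase, plated in Opti-MEM with 10% FBS for 2 h, were exposed to compound in DMSO for 24 h at 37 °C; luciferase reagent was added for 10 min and luminescence read.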
Active calls of the source: *; ? = inconclusive; . = no result shown; [ ] = another dose, or the depositor's remark. Calls come from the whole dose curve; as a rule, active = well fitted curve in the direction sought with a large enough effect; inconclusive = small, poorly fitted or top-dose-only effect, or another doubt; inactive = no such curve, though single readings can be large; an effect the other way counts as inactive or inconclusive. Potency is the fitted concentration of half-maximal effect.

SMILES	Rab9 prom act	SMN2 splice up	FLuc modulator	ELG1 genotox	NPC1 prom act
Cc1cc(=O)oc(C)c1C(=O)OCC(=O)c1ccc(Cl)cc1	27%	-14%	12µM*	5%	18%
CCCCC[C@H](O)/C=C/C=C\C/C=C\C/C=C\CCCC(=O)O	.	-8%	.	.	.
N/C(=N\OC(=O)c1ccc2c(c1)OCO2)c1cccc(Br)c1	4.5µM*	.	0.13µM*	?	?
CCOC(=O)CC(NS(=O)(=O)c1ccc2[nH]c3c(c2c1)CCCC3)c1ccccc1Cl (configuration not stated)	.	.	-14%	.	.
Cn1nccc1C(=O)Nc1ccc2c(c1)OCCO2	1.6µM*	.	12µM*	?	3.2µM*
CCc1nnc(NC(=O)CSc2nc3c(cc2C#N)CCC3)s1	2.2µM*	13µM*	0.85µM*	?	2.8µM*
COc1ccc(Nc2nnc(SCC(=O)Nc3ccc4[nH]c(=O)[nH]c4c3)s2)cc1	11%	.	2.4µM*	6%	3%
Cc1nc2c(ccc3nc(NC(=O)Cc4ccccc4)sc32)s1	?	?	24µM*	18%	25%
COc1ccc(C=Nc2ccc3[nH]ncc3c2)c(O)c1	-1%	-8%	6.7µM*	-8%	5%
CC(=O)Nc1cc(Cl)c(N=Cc2ccc(O)cc2O)cc1Cl	0%	14%	5%	3%	3%
COCCn1c(C)cc(C(=O)COC(=O)c2ccc3c(c2)NC(=O)CS3)c1C	1%	7%	13µM*	1%	0%
C=CC[C@@H](CC(=O)N[C@H](CO)Cc1ccccc1)C(=O)NCCOC(=O)[C@@H](CC=C)CC(=O)OC(C)(C)C	.	.	.	-2%	.
COC(=O)c1ccc(CSc2nc(-c3ccccc3)cs2)o1	12%	2%	8.5µM*	12%	12%
CCOc1cc(/C=N/N=C(N)N)ccc1OCc1ccc(Cl)cc1	-5%	-62%	?	1%	-5%
CCC(CC)c1nnc(NC(=O)c2cccnc2SC)s1	-3%	10%	-19%	0%	-1%
O=C(Nc1ccc(F)cc1)c1csc(Cc2ccccc2)n1	?	1%	5.4µM*	6%	?
O=C(Nc1cccc(F)c1)c1ccc2c(c1)OCCO2	3.2µM*	.	4.8µM*	?	?
Brc1cc(Oc2cc(Br)c(Br)c(Br)c2Br)c(Br)c(Br)c1Br	.	2%	.	.	.
CCOC(=O)N1CCN(S(=O)(=O)c2ccc(C(=O)Nc3nnc(CC)o3)cc2)CC1	-4%	3.5µM*	16%	-2%	-4%
CCCCc1ccc(C(=O)N/C(=C\c2ccc(C)cc2)C(=O)NC2CCCCC2)cc1	.	21%	-1%	.	.
O=C(CN1CCC(C(=O)c2ccc3c(c2)OCCO3)CC1)NCc1ccc(F)cc1	-5%	.	-3%	-8%	-3%
CC(=O)NS(=O)(=O)c1ccc(NC(=O)c2ccc3c(c2)OCO3)cc1	26%	.	?	1%	5%
COc1cccc(CCc2ccccc2OCC[C@@H]2C[C@@H](O)CN2C)c1	.	-38%	.	.	.
CCOc1ccc(N=Nc2c(=O)[nH]n3c(C)cc(C)nc23)cc1	5%	-6%	-19%	3%	4%
O=C(C[n+]1ccccc1)Nc1ccc(Oc2ccccc2)cc1	2%	.	-1%	-7%	-8%
SMILES	Rab9 prom act	SMN2 splice up	FLuc modulator	ELG1 genotox	NPC1 prom act
Cc1ccc(-c2cc3onc(-c4ccccc4)c3c(=O)n2C)cc1	?	.	0.13µM*	?	?
COc1ccc(S(=O)(=O)N(CC(=O)NCc2ccco2)c2ccccc2OC)cc1	1%	.	6%	-5%	-1%
CC(=O)C[C@H](O)CC(=O)[C@H]1OC(=O)[C@@H](C)CCCCc2ccccc21	.	.	.	-1%	.
NC(=O)c1ccsc1NC(=O)COC(=O)/C=C/c1ccccc1	0%	.	11µM*	-17%	7%
Cc1nn(C(C)(C)C)c(N)c1-c1ccccc1	0%	-43%	-14%	2%	0%
CCN(CC)C(=O)CSc1nc2ccc(NC(=O)CSc3nnc(N)s3)cc2s1	6%	3%	?	-6%	6%
COc1cc(/C=N/N=C2/NC(=O)C(CC(=O)O)S2)ccc1OCc1ccc(Cl)cc1 (configuration not stated)	0%	11µM*	19µM*	?	-1%
COc1ccc(-n2ncc3c(NCc4ccccn4)ncnc32)cc1	?	?	15µM*	?	?
C/C(=N\Nc1cc(N2CCOCC2)ncn1)c1cccc([N+](=O)[O-])c1	21%	11µM*	-18%	1%	18%
Cc1cc(OCC(=O)N(C)C2CCCCC2)ccc1Cl	0.63µM*	?	2.7µM*	26%	0.35µM*
Clc1ccc(-c2cc(CN3CCCCC3)no2)cc1Cl	23%	.	19µM*	10%	22%
CC1=NN(c2ccccc2)C(=O)/C1=C\c1cc(C)n(C)c1C	4%	.	7.6µM*	-7%	14%
COc1ccccc1OCC(=O)Nc1cc(NC(=O)COc2ccccc2OC)cc(C(=O)O)c1	4%	.	-13%	11%	1%
N#CCCN(C(=O)CSc1ncccn1)c1ccc2c(c1)OCCO2	-4%	.	3%	-2%	2%
COc1cc(C(=S)N2CCCC2)ccc1OCc1ccc(C)cc1	?	.	?	21µM*	?
COc1ccccc1N1CCN(c2cc(N3CCCC3)nc(C)n2)CC1	-5%	-40%	7%	-5%	-6%
NC(=O)c1ccc(NC(=O)COC(=O)/C=C/c2ccc3c(c2)OCO3)cc1	3%	.	12µM*	7%	2%
COc1ccc(C(=O)n2nnc3ccccc32)cc1OC	-5%	-3%	?	1%	-1%
OCCNc1ncnc2c1cnn2Cc1ccccc1	-4%	.	-2%	0%	1%
Cc1cc(NC(=O)CSc2cn(CCNC(=O)c3ccc(F)cc3)c3ccccc23)no1	0%	-4%	17µM*	0%	1%
CCCC(=O)OC(=O)CCC	.	-1%	.	.	.
CC(C)CC1c2[nH]c3ccccc3c2CCN1C(=O)c1cnccn1 (configuration not stated)	3.5µM*	.	11µM*	?	3.5µM*
O=Cc1cn(-c2ccccc2)nc1-c1ccc2c(c1)OCCO2	17%	13µM*	4.8µM*	10%	11%
Cc1cccc(NC(=O)c2ccc(NC(=O)c3ccccc3Br)cc2)c1	-1%	.	-17%	-15%	2%
CCc1ccc(/C=C2\SC(=S)N(CCCC(=O)Nc3ccccn3)C2=O)cc1	-20%	-57%	15µM*	-1%	-21%
CC(Sc1nnc(C2CC2)n1C1CC1)C(=O)N(C)C1(C#N)CCCCC1 (configuration not stated)	1%	.	3%	-1%	-1%
CC(=O)Nc1ccc(C(=O)CSc2ncn(-c3ccccc3)n2)cc1	19%	7.1µM*	-10%	?	18%

Bioassay records (PubChem BioAssay)
